ChEMBL document CHEMBL2218924, “A broad activity screen in support of a chemogenomic map for kinase signalling research and drug discovery” (Biochem J, 2013)

Columns and labels:
[1] = target: Mast/stem cell growth factor receptor Kit (Homo sapiens) (UniProt P10721); details: at 1 µM
[2] = target: Mast/stem cell growth factor receptor Kit (Homo sapiens) (UniProt P10721); details: at 10 µM
[3] = target: Proto-oncogene tyrosine-protein kinase Src (Homo sapiens) (UniProt P12931); details: at 1 µM
[4] = target: Proto-oncogene tyrosine-protein kinase Src (Homo sapiens) (UniProt P12931); details: at 10 µM
[5] = target: Serine/threonine-protein kinase mTOR (Homo sapiens) (UniProt P42345); details: at 1 µM
[6] = target: Serine/threonine-protein kinase mTOR (Homo sapiens) (UniProt P42345); details: at 10 µM
[7] = target: Serine/threonine-protein kinase mTOR (Homo sapiens) (UniProt P42345); details: at 1 µM; remark: listed apart in the source
[8] = target: Serine/threonine-protein kinase mTOR (Homo sapiens) (UniProt P42345); details: at 10 µM; remark: listed apart in the source
[9] = target: T1, Eukaryotic elongation factor 2 kinase (Homo sapiens) (UniProt O00418); details: at 10 µM
T1 sequence (whole entry): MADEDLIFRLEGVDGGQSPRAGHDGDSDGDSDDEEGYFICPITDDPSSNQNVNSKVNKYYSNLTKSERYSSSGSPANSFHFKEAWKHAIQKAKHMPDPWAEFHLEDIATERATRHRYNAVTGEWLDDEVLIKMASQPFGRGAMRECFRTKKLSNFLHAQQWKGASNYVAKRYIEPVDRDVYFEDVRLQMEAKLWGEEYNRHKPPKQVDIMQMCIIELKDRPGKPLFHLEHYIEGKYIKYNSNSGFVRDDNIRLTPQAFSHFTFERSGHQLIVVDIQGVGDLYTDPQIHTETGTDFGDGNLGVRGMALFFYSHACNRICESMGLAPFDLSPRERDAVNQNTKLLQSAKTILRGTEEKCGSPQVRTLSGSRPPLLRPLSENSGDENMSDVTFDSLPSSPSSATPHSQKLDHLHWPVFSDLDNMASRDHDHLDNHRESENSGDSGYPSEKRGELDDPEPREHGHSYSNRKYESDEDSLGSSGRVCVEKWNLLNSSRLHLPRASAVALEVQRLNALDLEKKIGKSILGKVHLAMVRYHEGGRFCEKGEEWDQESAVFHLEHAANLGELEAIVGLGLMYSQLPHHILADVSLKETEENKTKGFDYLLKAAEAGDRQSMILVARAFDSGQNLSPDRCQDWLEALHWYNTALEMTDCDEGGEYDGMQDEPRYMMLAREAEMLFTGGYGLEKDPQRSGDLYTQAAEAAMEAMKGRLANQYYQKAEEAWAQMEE

[10] = target: T1, Eukaryotic elongation factor 2 kinase (Homo sapiens); details: at 1 µM

Chain of Proto-oncogene tyrosine-protein kinase Src (Homo sapiens) (P12931 2-536 limits assumed): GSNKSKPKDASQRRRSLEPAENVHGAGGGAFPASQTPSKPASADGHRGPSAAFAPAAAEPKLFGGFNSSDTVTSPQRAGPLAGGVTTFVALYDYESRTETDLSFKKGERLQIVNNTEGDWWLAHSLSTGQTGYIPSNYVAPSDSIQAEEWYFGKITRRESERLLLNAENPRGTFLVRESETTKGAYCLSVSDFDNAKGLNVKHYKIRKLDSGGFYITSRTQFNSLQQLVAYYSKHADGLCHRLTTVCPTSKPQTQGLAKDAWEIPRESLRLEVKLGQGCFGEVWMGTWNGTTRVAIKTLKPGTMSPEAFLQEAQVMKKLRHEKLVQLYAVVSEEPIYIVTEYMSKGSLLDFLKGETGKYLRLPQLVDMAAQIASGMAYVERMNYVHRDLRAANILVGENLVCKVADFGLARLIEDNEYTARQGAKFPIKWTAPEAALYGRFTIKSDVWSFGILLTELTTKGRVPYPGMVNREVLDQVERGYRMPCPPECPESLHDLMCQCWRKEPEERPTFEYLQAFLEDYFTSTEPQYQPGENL
Chain of Mast/stem cell growth factor receptor Kit (Homo sapiens) (P10721 whole entry): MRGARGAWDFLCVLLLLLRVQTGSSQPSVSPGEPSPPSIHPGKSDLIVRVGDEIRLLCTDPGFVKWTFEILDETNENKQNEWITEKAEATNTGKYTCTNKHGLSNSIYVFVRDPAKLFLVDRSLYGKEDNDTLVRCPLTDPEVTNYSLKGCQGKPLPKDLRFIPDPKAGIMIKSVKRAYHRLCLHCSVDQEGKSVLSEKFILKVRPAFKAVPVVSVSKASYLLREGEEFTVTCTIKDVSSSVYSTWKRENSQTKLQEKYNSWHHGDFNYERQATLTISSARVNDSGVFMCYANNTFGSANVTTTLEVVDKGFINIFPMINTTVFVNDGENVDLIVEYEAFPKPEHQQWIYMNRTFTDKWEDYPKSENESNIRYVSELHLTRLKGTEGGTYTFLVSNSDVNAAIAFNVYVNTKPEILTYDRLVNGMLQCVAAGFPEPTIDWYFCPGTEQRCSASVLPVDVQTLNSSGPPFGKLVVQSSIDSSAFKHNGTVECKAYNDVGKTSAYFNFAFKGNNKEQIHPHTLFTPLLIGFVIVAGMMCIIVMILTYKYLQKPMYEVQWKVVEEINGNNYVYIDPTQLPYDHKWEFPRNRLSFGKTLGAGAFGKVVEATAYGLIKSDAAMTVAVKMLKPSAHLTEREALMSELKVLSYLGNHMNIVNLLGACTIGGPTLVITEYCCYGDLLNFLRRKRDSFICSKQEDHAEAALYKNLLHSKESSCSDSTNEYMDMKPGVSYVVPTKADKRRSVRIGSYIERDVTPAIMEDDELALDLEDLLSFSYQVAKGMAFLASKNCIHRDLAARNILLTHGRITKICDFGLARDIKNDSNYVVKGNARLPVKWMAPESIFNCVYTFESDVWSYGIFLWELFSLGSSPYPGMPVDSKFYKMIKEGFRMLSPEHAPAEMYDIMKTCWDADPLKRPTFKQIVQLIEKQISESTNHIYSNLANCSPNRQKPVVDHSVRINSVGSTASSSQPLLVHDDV

## c1ccc(-c2cnc(Nc3ccc(OCCN4CCCC4)cc3)s2)cc1
[1]
  residual activity: 1%
[2]
  residual activity: 1%
[3]
  residual activity: 70%
[4]
  residual activity: 29%
[5]
  residual activity: 100%
[6]
  residual activity: 106%

## Oc1cccc(-c2nc(N3CCOCC3)c3oc4ncccc4c3n2)c1
[1]
  residual activity: 118%
[2]
  residual activity: 100%
[3]
  residual activity: 91%
[4]
  residual activity: 94%
[5]
  residual activity: 49%
[6]
  residual activity: 35%
[7]
  residual activity: -12%
[8]
  residual activity: 7%

## O=C1Nc2ccc(Cl)cc2/C1=C/c1cc(Cl)c(O)c(Cl)c1
[1]
  residual activity: 21%
[2]
  residual activity: 6%
[3]
  residual activity: 84%
[4]
  residual activity: 65%
[5]
  residual activity: 51%
[6]
  residual activity: 64%
[7]
  residual activity: 112%
[8]
  residual activity: 75%

## CC(C)[C@H](CO)Nc1nc(Nc2cc(N)cc(Cl)c2)c2ncn(C(C)C)c2n1
[1]
  residual activity: 99%
[2]
  residual activity: 89%
[3]
  residual activity: 28%
[4]
  residual activity: 2%
[5]
  residual activity: 98%
[6]
  residual activity: 83%
[8]
  residual activity: 72%

## CCOC(=O)c1c(C)[nH]c(/C=C2\C(=O)Nc3ccccc32)c1C
[1]
  residual activity: 38%
[2]
  residual activity: 53%
[5]
  residual activity: 98%
[6]
  residual activity: 99%

## CN(C)S(=O)(=O)c1ccc2c(c1)/C(=C/c1cc3c([nH]1)CCCC3)C(=O)N2
[1]
  residual activity: 29%
[2]
  residual activity: 28%
[3]
  residual activity: 31%
[4]
  residual activity: 35%

## Nc1ncnc2c1c(-c1ccc(Oc3ccccc3)cc1)cn2C1CCCC1
[1]
  residual activity: 36%
[2]
  residual activity: 1%
[3]
  residual activity: 5%
[4]
  residual activity: -1%
[5]
  residual activity: 99%
[6]
  residual activity: 104%
[7]
  residual activity: 97%
[8]
  residual activity: 98%

## COc1cc2nccc(Oc3ccc(NC(=S)NC(=O)c4ccccc4C)cc3)c2cc1OC
[1]
  residual activity: 28%
[2]
  residual activity: 3%
[3]
  residual activity: 32%
[4]
  residual activity: 7%

## COc1cc2nccc(Oc3ccc(NC(=O)Nc4cc(C)on4)c(Cl)c3)c2cc1OC
[1]
  residual activity: 3%
[2]
  residual activity: 0%

## COc1ccc(-c2cnc3c(-c4ccsc4)cnn3c2)cc1
[1]
  residual activity: 100%
[2]
  residual activity: 85%
[3]
  residual activity: 77%
[8]
  residual activity: 90%

## O=C1C(Cl)=C(N2C(=O)CCC2=O)C(=O)c2ccccc21
[1]
  residual activity: 101%
[2]
  residual activity: 98%
[3]
  residual activity: 124%
[4]
  residual activity: 89%
[8]
  residual activity: 78%

## COc1cc2ncnc(Nc3cccc(Cl)c3)c2cc1OC
[1]
  residual activity: 103%
[2]
  residual activity: 107%
[3]
  residual activity: 58%
[4]
  residual activity: 29%

## Cc1cc(C)c(/C=C2\C(=O)Nc3ccccc32)[nH]1
[1]
  residual activity: 11%
[2]
  residual activity: 1%
[9]
  residual activity: 105%

## O=C(c1ccccc1)c1ccc(N2CCOCC2)cc1O
[1]
  residual activity: 111%
[2]
  residual activity: 96%
[3]
  residual activity: 87%
[4]
  residual activity: 93%
[5]
  residual activity: 88%
[6]
  residual activity: 94%
[7]
  residual activity: 96%
[8]
  residual activity: 54%

## CCCC(=O)Oc1ccc2[nH]c(C(=O)c3cc4ccccc4[nH]3)cc2c1
[1]
  residual activity: 107%
[2]
  residual activity: 89%
[3]
  residual activity: 81%
[4]
  residual activity: 94%
[5]
  residual activity: 100%
[6]
  residual activity: 95%
[7]
  residual activity: 99%
[8]
  residual activity: 79%

## Nc1ncnc2[nH]nc(Nc3ccc(F)cc3)c12
[1]
  residual activity: 106%
[2]
  residual activity: 106%
[3]
  residual activity: 100%
[4]
  residual activity: 54%
[5]
  residual activity: 98%
[6]
  residual activity: 90%
[7]
  residual activity: 91%
[8]
  residual activity: 95%

## CC(C)(C)c1nc2c3ccc(F)cc3c3c(=O)[nH]ccc3c2[nH]1
[1]
  residual activity: 119%
[2]
  residual activity: 101%

## Nc1nc(Nc2ccc(S(N)(=O)=O)cc2)nn1C(=O)c1c(F)cccc1F
[1]
  residual activity: 100%
[2]
  residual activity: 63%
[5]
  residual activity: 115%

## NC(=O)Nc1sc(-c2ccc(F)cc2)cc1C(N)=O
[1]
  residual activity: 56%
[2]
  residual activity: 4%
[3]
  residual activity: 54%
[4]
  residual activity: 10%
[5]
  residual activity: 114%
[6]
  residual activity: 92%

## O=c1cc(N2CCNCC2)oc2c(-c3ccccc3)cccc12
[1]
  residual activity: 97%
[2]
  residual activity: 95%
[3]
  residual activity: 94%
[4]
  residual activity: 99%
[5]
  residual activity: 90%
[6]
  residual activity: 99%
[7]
  residual activity: 76%
[8]
  residual activity: 90%

## O=C(Nc1ccc(Cl)cc1)c1ccccc1NCc1ccncc1
[1]
  residual activity: 17%
[2]
  residual activity: -1%
[3]
  residual activity: 78%
[8]
  residual activity: 69%

## O=C(c1cc2cc(O)ccc2[nH]1)c1cc2cc(O)ccc2[nH]1
[1]
  residual activity: 33%
[2]
  residual activity: 5%
[3]
  residual activity: 28%
[4]
  residual activity: 3%

## CC(C)(C)n1nc(Cc2cccc3ccccc23)c2c(N)ncnc21
[1]
  residual activity: 113%
[2]
  residual activity: 77%
[3]
  residual activity: 63%
[4]
  residual activity: 24%
[5]
  residual activity: 98%
[6]
  residual activity: 97%
[7]
  residual activity: 120%
[8]
  residual activity: 87%

## Cn1sc(=O)n(Cc2ccccc2)c1=O
[1]
  residual activity: 100%
[2]
  residual activity: 85%
[4]
  residual activity: 92%

## Cn1c2ccccc2c2c3c(c4c5ccccc5n(CCC#N)c4c21)CNC3=O
[1]
  residual activity: 113%
[2]
  residual activity: 82%
[3]
  residual activity: 69%
[4]
  residual activity: 79%
[10]
  residual activity: 100% (inactive)
[9]
  residual activity: 116%
[5]
  residual activity: 115%
[6]
  residual activity: 112%
[7]
  residual activity: 72%
[8]
  residual activity: 99%

## O=C1Cc2c([nH]c3ccc([N+](=O)[O-])cc23)-c2ccccc2N1
[1]
  residual activity: 110%
[2]
  residual activity: 109%
[3]
  residual activity: 53%
[4]
  residual activity: 29%
[5]
  residual activity: 120%
[6]
  residual activity: 114%
[7]
  residual activity: 104%
[8]
  residual activity: 100%

## NCCNc1ncc(C(N)=O)c(Nc2cccc(C(F)(F)F)c2)n1
[1]
  residual activity: 112%
[2]
  residual activity: 105%
[3]
  residual activity: 70%
[4]
  residual activity: 43%
[5]
  residual activity: 104%
[7]
  residual activity: 117%

## CCCCc1c(-c2ccc(O)cc2)[nH]c2nccnc12
[1]
  residual activity: 98%
[2]
  residual activity: 77%
[3]
  residual activity: 61%
[4]
  residual activity: 22%
[8]
  residual activity: 96%

## CCN(CC)CCNC(=O)c1c(C)[nH]c(/C=C2\C(=O)Nc3ccc(Cl)cc32)c1C
[1]
  residual activity: -1%
[2]
  residual activity: 0%
[3]
  residual activity: 48%
[4]
  residual activity: 13%
